Experimental findings from PubChem BioAssay AID602350 (Broad Institute, 2012) are described below.

Results with a measured potency or affinity are listed apart. Active and inactive are the calls of the source.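 The calls were made as follows: active = absorbance falls by 30% or more versus neutral controls, with a potency fitted within twice the top valid dose; inconclusive = no clear call, values can overlap the other calls; inactive = change opposite to expected direction, plus the rest.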

The target in this test is Protein disulfide-isomerase (Homo sapiens) (UniProt P07237). The test is described as follows: inhibition of PDI-driven insulin aggregation – biochemical, turbidity, absorbance, cherry-picked samples, dose response (AID 602350). As to conditions: recombinant PDI insulin aggregation, absorbance 650 nm, 90 min; series mostly up to 19.5 µM.
Protein disulfide-isomerase (Homo sapiens), sequence (P07237 whole entry, looked up): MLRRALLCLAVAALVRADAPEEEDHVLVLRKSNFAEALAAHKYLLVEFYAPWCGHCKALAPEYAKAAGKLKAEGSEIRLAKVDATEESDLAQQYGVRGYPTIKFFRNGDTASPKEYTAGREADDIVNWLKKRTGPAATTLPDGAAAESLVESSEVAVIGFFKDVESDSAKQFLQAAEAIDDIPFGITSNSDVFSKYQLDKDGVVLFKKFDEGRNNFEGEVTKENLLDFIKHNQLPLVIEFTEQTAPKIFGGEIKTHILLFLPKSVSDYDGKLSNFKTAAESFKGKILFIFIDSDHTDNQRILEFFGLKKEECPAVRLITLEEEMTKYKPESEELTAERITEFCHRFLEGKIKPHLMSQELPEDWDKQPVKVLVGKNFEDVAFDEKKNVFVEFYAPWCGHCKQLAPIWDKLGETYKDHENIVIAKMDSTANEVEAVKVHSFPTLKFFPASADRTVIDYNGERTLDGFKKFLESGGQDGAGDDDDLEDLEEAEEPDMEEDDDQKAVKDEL
Turning to `OCCC1CN(Cc2cccn2-c2ccccn2)CCN1C1CCCCC1` (stereo not given), the outcome was inactive. `O=C(NC(Cc1c[nH]c2ccccc12)C(=O)N/N=C/c1cccnc1)c1cccs1` (stereo not given): the outcome was inactive.

For the molecule `CCOC(=O)C1(CC2CC2)CCN(Cc2cc(Cl)c(O)c(OC)c2)CC1`, the result was inactive. Turning to `CC(=O)NC(Cc1c[nH]c2ccccc12)C(=O)OCC(=O)N1CCN(S(=O)(=O)c2ccc(Cl)cc2)CC1` (stereo not given), the outcome was inactive. Regarding `O=C(c1ccc(S(=O)(=O)N2CCCCC2)cc1)N1CCN(Cc2ccc3c(c2)OCO3)CC1`, the outcome was inactive. In the case of `CCCCNC(=O)Nc1ccon1`, the result was inactive. On to `CCc1ccc(NC(=O)Nc2ccncc2)cc1`, for which the result was inactive. For `CCCCn1c(SCC(=O)NC2CCS(=O)(=O)C2)nc2ccccc2c1=O` (stereo not given), the result was inactive. On to `COc1ccc(N(Cc2cc3cc(OC)ccc3[nH]c2=O)C(=O)C2CCCO2)cc1` (stereo not given), for which the outcome was inactive.

Turning to `CCOC(=O)C1(CCOc2ccccc2)CCN(Cc2ccc(OC)cc2)CC1`, the result was inactive.

`CC(=O)OC1CCC2C3CCC4=C(CC(F)C(=O)C4)C3CCC12C` (stereo not given): the outcome was inactive. On to `CC1CC(C)CN(C(=O)COC(=O)c2ccc[nH]c2=O)C1` (stereo not given), for which the outcome was inactive. Consider `C[C@@H](CN1C2=NC[C@H](Cc3ccc(O)cc3)N2C[C@H]1Cc1ccc(O)cc1)NC(=O)CCC1CCCCC1`, for which the outcome was inactive. The result for `CCC(=O)Nc1ccc(-c2cc3ccccc3oc2=O)cc1` reads “inactive”.

For the molecule `COc1ccc(CCNC(=O)c2cc(S(=O)(=O)N(C)C)ccc2N2CCCC2)cc1`, the result was inactive. To `O=c1[nH]c(C2CCN(S(=O)(=O)c3ccc(C(F)(F)F)cc3)CC2)nc2c1nnn2Cc1ccc(F)cc1` belongs “inactive”; to `Cc1ccc(-c2cc(C(=O)NNC(=O)c3csc(N4CCOCC4)n3)c3ccccc3n2)cc1`, “inactive”.

For `Cc1[nH][nH]c(=O)c1C(c1c(C)[nH][nH]c1=O)c1cn(Cc2ccccc2Cl)c2ccccc12`, the result was inactive.

With `CCOc1ncccc1C(=O)OCC(=O)Nc1ccc(C(C)C)cc1`, the outcome was inactive.

On to `C=CCn1c(C(CCCC)CC(O)COCC(C)C)n[nH]c1=S` (stereo not given), for which the outcome was inactive. To `CC(=O)Oc1ccccc1C(=O)C=Cc1cccc([N+](=O)[O-])c1` belongs “inactive”; to `CCOc1cc(/C=C/C(=O)c2ccc(O)cc2)ccc1OCC(=O)N(C)C`, “inactive”; to `Cc1ccc(C2=Nc3ccccc3SC(c3cccc([N+](=O)[O-])c3)C2)cc1` (stereo not given), “inactive”. Consider `CCOC(=O)C(C)c1n[nH]c(=O)c2ccccc12` (stereo not given), for which the result was inactive. On to `O=C(c1ccc(OCCN2CCCCC2)cc1)c1c(-c2ccc(O)cc2)sc2cc(O)ccc12`, for which the outcome was inactive.
